The text below walks through data of PubChem BioAssay AID720641 (ICCB-Longwood Screening Facility, Harvard Medical School, 2013).

About 900 (0.53%) of roughly 170,000 compounds were called active.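 How the source made its calls: active means relative growth at most 50% at the other temperature and 20+ points below 30 °C, or under 10% at both; inactive means the rest, inconclusive results apart.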 The list comes from a sample in which actives are over-represented; it also holds similar structures and randomly drawn compounds.

The test in a line: Staphylococcus aureus RN4220 growth blockers – two temperatures, LtaS inhibitor project, primary screen (AID 720641). The note with it: S. aureus RN4220 growth, OD600, 20 h, 42 °C, stronger effect = lower value.

Consider `CCCCc1c(COC)nc(-c2ccc(Cl)cc2)[nH]c1=O`, for which the relative growth is 122% (inactive). Also, the relative growth (measured here: growth at 30 °C) was determined as 53%.

As for `CC(NC(=O)Nc1ccccc1)c1ccccc1` (stereo not drawn), the relative growth is 76.7% (inactive). Also, for the setting “measured here: growth at 30 °C”, the relative growth stood at 91.3%.

In the case of `CCOC(=O)Nc1sccc1C(N)=O`, the relative growth is 106% (inactive). Where the note is “measured here: growth at 30 °C”, the relative growth stood at 101%.

Take `CSCCC(=O)Nc1nc2ccccc2[nH]1`: the relative growth was 113% (inactive). Besides, the relative growth (measured here: growth at 30 °C) came to 87.5%.

As for `c1ccc2cc3cnccc3cc2c1`, the relative growth was 3.61% (active). The relative growth (measured here: growth at 30 °C) is 2.36%.

Consider `CN(C)[C@@H]1C(=O)C(C(N)=O)=C(O)[C@@]2(O)C(=O)C3=C(O)c4c(O)ccc(Cl)c4[C@@H](O)[C@H]3C[C@@H]12`, for which the relative growth was -0.41% (active). The relative growth (measured here: growth at 30 °C) was -1%.

On to `CCOC(=O)c1oc2ccccc2c1N=Cc1c(O)n(CC)c(=S)n(CC)c1=O`, for which the relative growth was 99% (inactive). Moreover, the relative growth (measured here: growth at 30 °C) was 93.3%.

Regarding `CCOc1ccc(C(=O)NN)cc1`, the relative growth is 77.2% (inactive). Where the note is “measured here: growth at 30 °C”, the relative growth is 80.8%.

As to `O=C(CCCN1C(=O)CSc2ncccc21)N1CCCCC1`, the relative growth was 98.9% (inactive). Further, the relative growth (measured here: growth at 30 °C) amounted to 84.5%.

For `Sc1ccc2ccccc2c1`, the relative growth was 82.2% (inactive). For the same molecule, the relative growth (measured here: growth at 30 °C) was 91%.

As for `CCCCCc1c(C)nc(-c2ccccn2)[nH]c1=O`, the relative growth was 1.74% (active). In addition, where the note is “measured here: growth at 30 °C”, the relative growth was 1.83%.

Turning to `Cc1ccc(Nc2c(-c3ccc(C)s3)nc3ccccn23)cc1`, the relative growth is 107% (inactive). Further, under “measured here: growth at 30 °C”, the relative growth was determined as 89.8%.

Turning to `CCN(Cc1ccccc1)C(=O)c1cc2sccc2n1Cc1ccccc1`, the relative growth is 108% (inactive). Further, the relative growth (measured here: growth at 30 °C) came out at 88.4%.

For the molecule `CCOC(=O)c1cnc2c(F)cc(F)cc2c1N1CCOCC1`, the relative growth is 118% (inactive). In addition, the relative growth (measured here: growth at 30 °C) is 104%.

Take `O=C(COC(=O)c1n[nH]c2ccccc12)Nc1ccc(N2CCOCC2)cc1`: the relative growth is 104% (inactive). Also, the relative growth (measured here: growth at 30 °C) turned out to be 96.3%.

On to `N#CCSc1ccccc1NC(=O)CN1CCc2sccc2C1c1cccs1` (stereo not drawn), for which the relative growth was 94.4% (inactive). Besides, where the note is “measured here: growth at 30 °C”, the relative growth worked out at 87%.

Take `Cc1cccc(Nc2cc(C)nc(-n3nc(C)cc3C)n2)c1`: the relative growth was -0.22% (active). Besides, for the setting “measured here: growth at 30 °C”, the relative growth is -0.24%.

`CN(C)S(=O)(=O)c1ccc(C(=O)Nc2nnc(C3CC3)o2)cc1`: the relative growth is 78.8% (inactive). The relative growth (measured here: growth at 30 °C) is 59.5%.

On to `CCOC(=O)c1c(C)csc1NC(=O)CC(=O)C(F)(F)F`, for which the relative growth is 2.75% (active). In addition, for the setting “measured here: growth at 30 °C”, the relative growth was 4.35%.

With `CCC(C)NC(=O)Cn1nc(-c2ccccc2)c2cc(Cl)ccc21` (stereo not drawn), the relative growth is 105% (inactive). Besides, under “measured here: growth at 30 °C”, the relative growth came to 86.8%.

Turning to `CC(NCc1ccc(OC(F)F)cc1OC(F)F)c1ccc(-n2ccnc2)cc1` (stereo not drawn), the relative growth is 101% (inactive). The relative growth (measured here: growth at 30 °C) is 92.4%.

`CCn1c(SCc2c(C)noc2C)nc2cc(S(=O)(=O)N3CCOCC3)ccc21`: the relative growth is 63.8% (inactive). In addition, the relative growth (measured here: growth at 30 °C) came out at 94%.

`O=C(Oc1ccc2oc(=O)sc2c1)c1ccccc1`: the relative growth is 92.5% (inactive). For the same molecule, the relative growth (measured here: growth at 30 °C) came to 94%.

On to `COc1ccccc1CN=C(C)c1ccccc1O`, for which the relative growth is 101% (inactive). Besides, for the setting “measured here: growth at 30 °C”, the relative growth came to 99.1%.

Consider `CSc1nnc(NC(=O)c2nc(S(=O)(=O)Cc3ccc(F)cc3)ncc2Cl)s1`, for which the relative growth is 93.7% (inactive). Moreover, the relative growth (measured here: growth at 30 °C) stood at 90.3%.

With `O=S(=O)(NCCC12CC3CC(CC(C3)C1)C2)c1cc(Cl)ccc1Cl`, the relative growth was 80.5% (inactive). Besides, where the note is “measured here: growth at 30 °C”, the relative growth came to 66.9%.

In the case of `O=C(Nc1ccncc1)c1cccc(COc2ccc3ccccc3c2)c1`, the relative growth was 1.11% (active). Moreover, the relative growth (measured here: growth at 30 °C) amounted to 2.67%.

In the case of `CCOC(=O)Nc1nc2c(ccc3ccccc32)s1`, the relative growth is 92.4% (inactive). Where the note is “measured here: growth at 30 °C”, the relative growth was determined as 91.2%.

For `CC(=O)N1CC(C(=O)Nc2cccc(-c3nnc4n3CCCCC4)c2)Oc2ccccc21` (stereo not drawn), the relative growth was 78.4% (inactive). Moreover, the relative growth (measured here: growth at 30 °C) stood at 92.9%.

Regarding `O=C(NCC12CC3CC(CC(C3)C1)C2)c1cc(-c2ccccc2O)no1`, the relative growth is 105% (inactive). The relative growth (measured here: growth at 30 °C) is 101%.

Turning to `CCCNc1ncnc2onc(-c3ccc(F)cc3)c12`, the relative growth was 90.2% (inactive). Moreover, under “measured here: growth at 30 °C”, the relative growth stood at 91%.

As for `CCn1nc(C(=O)OCCCCN2C(=O)c3ccccc3C2=O)c2ccccc2c1=O`, the relative growth was 98.7% (inactive). Moreover, where the note is “measured here: growth at 30 °C”, the relative growth was found to be 94.4%.

With `O=C(CSc1nnc(-c2ccccc2)o1)N(CC1CCCO1)c1nc2ccccc2s1` (stereo not drawn), the relative growth is 101% (inactive). For the same molecule, under “measured here: growth at 30 °C”, the relative growth came to 92.8%.

As to `O=C(Cn1cc(C(F)(F)F)cc(Cl)c1=O)Nc1ncccn1`, the relative growth was 94.1% (inactive). The relative growth (measured here: growth at 30 °C) worked out at 94.7%.

For `COc1ccc(F)cc1C(O)CSCc1ccccc1` (stereo not drawn), the relative growth was 124% (inactive). In addition, the relative growth (measured here: growth at 30 °C) was 84.8%.

`CC(C)C(C(=O)O)n1c(=S)[nH]c2ccccc2c1=O` (stereo not drawn): the relative growth is 77.7% (inactive). Where the note is “measured here: growth at 30 °C”, the relative growth is 94.8%.

As to `O=C(c1ccco1)N1CCN(C(=O)c2cc3c(s2)CCCC3)CC1`, the relative growth is 96.3% (inactive). Where the note is “measured here: growth at 30 °C”, the relative growth amounted to 87.5%.

With `CCOC(=O)c1oc2nc(-c3ccccc3)cc(-c3ccco3)c2c1N`, the relative growth was 97.1% (inactive). For the same molecule, the relative growth (measured here: growth at 30 °C) is 91.1%.

As to `CO[C@@H]1[C@@H](OC(N)=O)[C@H](O)[C@H](Oc2ccc3c(O)c(NC(=O)c4ccc(O)c(CC=C(C)C)c4)c(=O)oc3c2C)OC1(C)C`, the relative growth was -0.38% (active). In addition, the relative growth (measured here: growth at 30 °C) was found to be 0.14%.

For the molecule `Cc1cc2oc(=O)cc(Cn3nnc(-c4ccc(F)cc4)n3)c2cc1C`, the relative growth is 84.4% (inactive). For the same molecule, the relative growth (measured here: growth at 30 °C) is 95.6%.

Take `COCCNC(=O)c1cc(-c2cccc(Cl)c2)on1`: the relative growth was 92.5% (inactive). Also, the relative growth (measured here: growth at 30 °C) stood at 110%.

On to `Cc1cccc(C)c1Nc1c(-c2ccccc2O)nc2ncccn12`, for which the relative growth was 99.7% (inactive). For the setting “measured here: growth at 30 °C”, the relative growth was determined as 86.4%.

On to `COC(=O)c1ccc(NS(=O)(=O)c2cc(C(=O)OC)n(C)c2)cc1`, for which the relative growth is 106% (inactive). Besides, the relative growth (measured here: growth at 30 °C) was determined as 88%.

`Oc1ccc(-c2cccc(-c3ccc(O)cc3)c2)cc1`: the relative growth is 97.5% (inactive). Also, for the setting “measured here: growth at 30 °C”, the relative growth is 59.9%.

In the case of `COc1cccc2c1OCc1sc3[nH]c(=S)[nH]c(=O)c3c1-2`, the relative growth is 50.5% (inactive). Moreover, the relative growth (measured here: growth at 30 °C) came to 32.4%.

In the case of `CC1=NN(c2ccccc2)C(=O)C1C=C1C(=O)N(C)C(=S)N(C)C1=O` (stereo not drawn), the relative growth was 109% (inactive). The relative growth (measured here: growth at 30 °C) came out at 103%.

As to `COCC(C)NC(=O)Nc1c[nH]c2ccccc12` (stereo not drawn), the relative growth is 78.5% (inactive). For the same molecule, under “measured here: growth at 30 °C”, the relative growth is 50.9%.

For the molecule `O=C(NCCc1ccccc1)c1ccc(C(=O)c2ccccc2)o1`, the relative growth is 99.2% (inactive). For the same molecule, the relative growth (measured here: growth at 30 °C) is 94.2%.

Turning to `O=C(Nc1cccc(Cl)c1)Nc1ccccn1`, the relative growth is 61.4% (inactive). The relative growth (measured here: growth at 30 °C) came out at 70%.
